This is a sample that favours compounds with a hit; in the whole collection about 0.4% have one here.
FMDV FLuc: FMDV antiviral activity by firefly signal; FMDV antiviral cell assay, firefly luciferase signal; Potency, µM (highest dose often 57.5 µM), inactives show at the highest dose activity change, negative = inhibition, actives largely listed as inhibitors; actives 0.23% (n = 120,000); AID 1745856; also: nearly all actives have a fitted effect of over 60% in size
FMDV Renilla: shows antiviral activity in FMDV Renilla assay | FMDV replicon cells, Renilla luciferase signal | AID 1745857 | actives 0.32% (n = 120,000) | Potency, µM (series often up to 57.5 µM), inactives show at the highest dose activity change, negative = inhibition, hits mostly inhibitors; also: nearly all actives have a fitted effect of over 55% in size
An asterisk follows results filed as active; ? = inconclusive; [ ] = dose if it differs, or a comment. Calls follow the shape of the full dose curve. % is scaled to controls: 0 for no effect and ±100 for the full control effect; potency is read from the fitted curve at half-maximal effect.

SMILES | FMDV FLuc | FMDV Renilla
Cc1[nH]c2ccccc2c1C(=O)C(C)Sc1nnnn1C1CC1 (stereo not given) | 2% | 12%
Cc1ccc(C2=NC(C(F)(F)F)(C(F)(F)F)c3c(n(-c4ccccc4)c(=O)[nH]c3=O)N2)cc1 | 5% | 3%
CC(C)CC(=O)Nc1ccc2oc(-c3ccc(F)cc3Cl)nc2c1 | 116% | 0%
N#Cc1nc(-c2ccco2)oc1N1CCN(C(=O)CNC(c2ccccc2)c2ccccc2)CC1 | ? | 10µM*
N#Cc1ccc(OCCOC(=O)C2CC3CCCC(C2)C3=O)cc1 (stereo not given) | 4% | 1%
Cc1ccc(CCNC(=O)C(C)n2nc(C)c3c(C)n(-c4ccc(C)cc4)nc3c2=O)cc1 (stereo not given) | ? | 13µM*
COc1cccc(-n2cnnc2SCC(=O)NC(C)c2cccc3ccccc23)c1 (stereo not given) | 13% | 9%
COc1ccc(C(=O)N[C@@H]2C(=O)Nc3c(c(C)nn3C)[C@H]2c2ccc(C)cc2)cc1OC | -6% | 1%
Cc1csc(SCC(=O)c2ccc(O)cc2O)n1 | 155% | 18%
Cc1ccc(Cn2c(N3CCN(C/C=C/c4ccccc4)CC3)nc3c2c(=O)[nH]c(=O)n3C)cc1 | -13% | -14%
O=C1CC2(C(=O)N(CC3CCCCC3)c3ccccc32)c2cnn(-c3ccccc3)c2N1 (stereo not given) | ? | -18%
O=C(Nc1cccc2cccnc12)c1ccc(F)cc1 | 90% | -11%
O=C(CSc1nnc2[nH]c(=O)c(Cc3ccccc3)nn12)Nc1cccc(Cl)c1 | 0% | 2%
Cc1ccccc1NC(=O)c1sc2nc3c(cc2c1N)CN(Cc1ccccc1)CC3 | 4% | ?
CCOC(=O)N1CCc2c(sc(NCc3ccc(OCC)cc3)c2C(=O)Nc2ccc(OC)cc2OC)C1 | 25µM* | 24%
Cc1csc2nc(-c3cccc(NC(=O)c4ccccc4F)c3)cn12 | 116% | 20%
CCOc1ccc(CN2CCN(c3ncnc4sccc34)CC2)cc1 | 1.1µM* | 0.89µM*
O=C(Nc1ccccc1Br)C1=C(c2ccccc2)S(=O)(=O)CCO1 | -30% | ?
O=C(NCc1ccccc1)C(Sc1nc2ccccc2o1)c1ccccc1 (stereo not given) | 0% | 0%
CN(C)S(=O)(=O)c1ccc(C(=O)OCc2csc(-c3ccccc3)n2)cc1 | 17% | 0%
Cc1nc2ccccc2c(=O)n1-c1ccc(NC(=O)c2ccc([N+](=O)[O-])cc2)cc1 | ? | 2.8µM*
CCN(CC)c1ccc(Nc2nc(N3CCOCC3)c3ccccc3n2)cc1 | ? | 20µM*
CCOC(=O)Cn1nc(C)c(NC(=O)COc2ccc(Cl)cc2C)c1C | ? | 10µM*
O=C(Nc1nc(-c2cc3ccccc3oc2=O)cs1)c1ccc(Cl)cc1 | -6% | -12%
O=[N+]([O-])c1ccccc1/C=N/Nc1ccc(S(=O)(=O)Nc2cccc(Cl)c2)cc1[N+](=O)[O-] | 11µM* | -77%
SMILES | FMDV FLuc | FMDV Renilla
Cc1nc2cc(-c3ccccc3)nn2c(C)c1CCC(=O)Nc1ccc(F)cc1F | ? | -8%
CC(=O)Nc1ccc(S(=O)(=O)N2CCCCCC2c2ccc(C)s2)cc1 (stereo not given) | 9% | 114%
O=C(Nc1ccc(Cl)c(C(F)(F)F)c1)c1ccc(Cl)cc1Cl | 22% | ?
Cc1cc(NC(C)C2CC3CCC2C3)n2ncnc2n1 (stereo not given) | -22% | ?
CC(Sc1cccc[n+]1[O-])C(=O)Nc1ccc(C(N)=O)cc1 (stereo not given) | -3% | 5%
Cc1ccccc1OCC(=O)N1CCC(c2nc3ccccc3s2)CC1 | -6% | -10%
Cc1cccc(OCCCn2cnc3c2c(=O)n(C)c(=O)n3C)c1 | -8% | -20%
COC(=O)C1CN(Cc2ccc(OC)cc2)CCS(=O)(=O)N1Cc1ccc(Cl)cc1 (stereo not given) | 0% | 0%
O=C(CSc1nc(C2CC2)n(-c2ccccc2)n1)Nc1ccccc1 | 3% | 20%
Cc1c(C(=O)OC2CCCCCC2)[nH]c2c1C(=O)CC(c1ccccc1)C2 (stereo not given) | -12% | -9%
CC(=O)c1ccc(S(=O)(=O)N2CCn3cccc3C2c2ccccc2F)cc1 (stereo not given) | 13% | 32µM*
COc1ccccc1CNC(=O)CN1C(=O)CCCc2ccccc21 | -4% | -3%
O=C(Nc1nc(-c2ccc(Cl)cc2Cl)cs1)C1CCN(C(=O)c2ccco2)CC1 | ? | 35µM*
Cc1cc(C)c(NC(=O)Cn2nnc(C(=O)NCc3cccs3)c2N)c(C)c1 | 35µM* | -3%
Cc1cccc(CN2CCN(C(=O)c3cc(C4CC4)nn3-c3ccccc3)CC2)c1 | -5% | -16%
COc1ccc(N2CCN(C(=O)CCc3c(C)nc4cc(-c5ccc(OC)cc5OC)nn4c3C)CC2)cc1 | -20% | -15%
Cc1c(C)c2ccc(OCC(=O)NCCc3ccc(S(N)(=O)=O)cc3)cc2oc1=O | 3% | 0%
Oc1ccc(/C=C/c2nc3ccccc3s2)cc1 | -72% | 30%
CC(C)CCN1NC2(CCC(C(C)(C)C)CC2)NC1=S (stereo not given) | 1% | 122%
Cc1cccc(-c2nnc(SCC(=O)N3CCCCC3)o2)c1 | 131% | 9%
O=C(Nc1nc(-c2cccc3ccccc23)cs1)c1cccs1 | 13µM* | ?
CCc1ccc(NC(=O)c2sc3nc4c(cc3c2N)CN(C(C)C)CC4)cc1 | 0% | 25µM*
C[C@@H]1O[C@@H](O[C@@H]2C=C3CC[C@@H]4[C@H](CC[C@]5(C)[C@@H](c6ccc(=O)oc6)CC[C@]45O)[C@@]3(C)CC2)[C@H](O)[C@H](O)[C@H]1O | -85% | -79%
N#Cc1ccc(C(=O)Nc2ccc3nc(CCc4ccccc4)[nH]c3c2)cc1 | -7% | -10%
Nc1nc(F)nc2c1ncn2[C@@H]1O[C@H](CO)[C@@H](O)[C@@H]1O | ? | 14µM*
SMILES | FMDV FLuc | FMDV Renilla
COc1ccc(C(=O)Nc2cnc3c(cnn3C(C)C)c2)cc1S(=O)(=O)N1CCCC1 | 32µM* | ?
Cc1ccc(NC(=O)c2ccc3c(c2)NC(=O)c2ccccc2S3)cc1 | ? | 6.3µM*
CCOC(=O)C(C)Oc1ccc2c(=O)c(Oc3ccc(CC)cc3)c(C(F)(F)F)oc2c1 (stereo not given) | 20% | 3%
O=C(c1cc2c(Cl)nc3ccccc3c2s1)N1CCCCC1 | 64% | 5%
Cc1ccc2[nH]c(C)c(/C=C/c3cc[n+](C)cc3)c2c1 | 13µM* | 11µM*
CC(=O)N1CCCc2ccc(NC(=O)c3ccc(OC(C)C)cc3)cc21 | ? | -4%
Cc1ccccc1OCC(O)Cn1c(=N)n(CCN2CCCCC2)c2ccccc21 (stereo not given) | -7% | -4%
O=S(=O)(c1ccccc1)c1nc(-c2cccs2)oc1N1CCCCC1 | 3% | -8%
Cc1ccc(N/N=C/c2cccc(C(F)(F)F)c2)cc1Cl | 3% | 9%
CCc1c(C)sc(NC(=O)C(F)(F)C(F)(F)C(F)(F)C(F)(F)F)c1C#N | 22µM* | 25µM*
Clc1ccccc1CNc1n[nH]c(-c2cccs2)n1 | 153% | 24%
Cn1c(=O)c2c(ncn2Cc2cccc(OCC(F)(F)F)c2)n(C)c1=O | 7.1µM* | 4.5µM*
Cc1cccc2c1N(C(=O)c1cccc3ncccc13)CCC2 | -23% | -16%
CCCCOC(=O)c1cccc(NC(=O)c2cc3ccccc3o2)c1 | 8.9µM* | -13%
Cc1ccc(F)cc1S(=O)(=O)N(Cc1cc(CN2CCOCC2)cs1)c1ccc(F)cc1 | 8% | 10%
O=C(Nc1ccc(N2CCN(Cc3ccccc3)CC2)cc1)c1cnc2ccccc2n1 | ? | 7.9µM*
Cc1ccnc(NS(=O)(=O)c2ccc(NC(=O)c3nc(SC(C)C)ncc3Cl)cc2)n1 | -5% | -13%
CN(Cc1cccs1)C(=O)CCl | ? | 28µM*
O=C(O)CCNS(=O)(=O)c1cccc(F)c1 | -7% | 4%
Cc1ccc(SCc2cc(=O)[nH]c(N3CCN(c4ccccc4)CC3)n2)cc1 | 0% | -4%
COc1ccccc1OCCn1cc(C(=O)C(F)(F)F)c2cc(Br)ccc21 | -3% | -9%
CC(C)c1ccc(NC(=O)Cn2c(=O)oc3cc(S(=O)(=O)N4CCCC4)ccc32)cc1 | 6.3µM* | ?
COc1cc(CNC(=O)c2nccnc2N)ccc1OCc1ccncc1 | 22µM* | 10µM*

Assay outcomes as filed in PubChem.
